# The list is not random: actives were taken first. Their share in the collection is about 28%.
# CYP2C9 act: human CYP2C9 activators, primary screen, biochemical, luminescence; Cytochrome P450 2C9 (Homo sapiens), P11712; recombinant CYP2C9, luciferin-H conversion; active compounds read high; factor 1 = untreated enzyme, 0 = blocked; activation factor at 5 µM; hit rate 1.4% among 96,000;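 active = activation factor of 2 or more for CYP2C9 at a 5 µM dose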
# CYP2C9 inh: blockers of cytochrome P450 2C9 activity – biochemical, luminescence, ADME assay, primary screen; P11712; CYP2C9 Supersomes, luciferin-H conversion; AID 777, 2007; hit rate 20% among 96,000; inhibition, % at 5 µM;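 active = blocking of liver enzyme CYP2C9 beyond about 50% at 5 µM, limit read from the data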
# CYP2C19 inh: blockers of cytochrome P450 2C19 activity – biochemical, luminescence, ADME assay, primary screen. CYP2C19 Supersomes, luciferin-H EGE luminescence, 30 min. inhibition, % at 5 µM. hit rate 21% among 96,000;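 active = CYP2C19 inhibition above a set limit at 5 µM in the primary screen, cut at about 50% in these data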
# CYP2C19 act: human CYP2C19 activators, primary screen, biochemical, luminescence; Cytochrome P450 2C19 (Homo sapiens), P33261; recombinant CYP2C19, luciferin-H EGE luminescence; active compounds read high; 0 = fully inhibited enzyme, 1 = untreated enzyme; activation factor at 5 µM; 96,000 tested, under 10 active; AID 1025, 2008;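 active = activation factor of at least 2 at 5 µM in the primary screen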
# PLK1 inh: human PLK1 kinase inhibitors, primary screen, biochemical, TR-FRET; inhibition, % at 10 µM; recombinant PLK1 kinase, TR-FRET peptide phosphorylation; Serine/threonine-protein kinase PLK1 (Homo sapiens), P53350; hit rate 0.53% among 97,000; AID 619, 2007;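 active = inhibition of 50% or more in the single-concentration screen; inactive = inhibition below 50%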
# Target sequence (P53350 whole entry, looked up): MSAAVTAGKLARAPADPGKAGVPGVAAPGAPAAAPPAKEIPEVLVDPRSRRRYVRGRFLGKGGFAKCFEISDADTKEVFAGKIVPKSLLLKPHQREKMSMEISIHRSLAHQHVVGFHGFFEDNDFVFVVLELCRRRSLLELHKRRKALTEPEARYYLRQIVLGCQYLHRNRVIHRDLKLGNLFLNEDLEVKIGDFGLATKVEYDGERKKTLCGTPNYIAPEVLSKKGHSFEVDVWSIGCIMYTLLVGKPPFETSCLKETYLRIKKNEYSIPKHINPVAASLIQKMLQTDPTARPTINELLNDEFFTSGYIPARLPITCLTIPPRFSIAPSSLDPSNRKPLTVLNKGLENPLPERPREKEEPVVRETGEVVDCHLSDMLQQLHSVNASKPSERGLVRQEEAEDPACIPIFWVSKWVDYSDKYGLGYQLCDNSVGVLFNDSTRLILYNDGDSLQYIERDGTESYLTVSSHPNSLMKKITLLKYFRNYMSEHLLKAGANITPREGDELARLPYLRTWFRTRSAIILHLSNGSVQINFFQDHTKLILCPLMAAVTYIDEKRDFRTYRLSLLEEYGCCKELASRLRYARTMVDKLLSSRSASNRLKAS
# Plk1 PBD FP: Plk1 polo box domain binding inhibitors, primary screen, biochemical, fluorescence polarization | Serine/threonine-protein kinase PLK1 (Homo sapiens), P53350 | hit rate 0.13% among 97,000 | inhibition, %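 (tested at about 20 µM)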 | Plk1 PBD phosphopeptide binding; in the data active = inhibition above about 34%, passing the limit was not always enough
# Hits are given with their value; - = inactive; . = no result shown.
SMILES,CYP2C9 act,CYP2C9 inh,CYP2C19 inh,CYP2C19 act,PLK1 inh,Plk1 PBD FP
NC(=O)NC(c1ccccc1)c1cccc2ccccc12 (stereo not drawn),-,-,72,-,-,-
COc1ccc(NC(=O)c2ccco2)c(NC(=O)Cc2cccs2)c1,-,-,-,-,-,-
O=C(Nc1ccc(C(F)(F)F)cc1)c1cccnc1N1CCOCC1,-,-,-,-,-,-
N#Cc1cc(-c2ccc(Cl)cc2)cnc1Sc1ccc(F)cc1,-,-,-,-,-,-
COc1ccccc1C/C(N)=N/OC(=O)COc1ccc(C)cc1,.,.,.,.,-,.
CC(=O)N1CCC(O)(c2cccc(C(F)(F)F)c2)CC1,-,-,-,-,-,-
CCn1c(N)c(C(=O)Nc2ccccc2C(=O)OC)sc1=S,-,-,-,-,-,-
CCOC(=O)C(=Cc1ccc(OCc2ccc([N+](=O)[O-])cc2)c(OC)c1)C(=O)OCC,-,53,-,-,-,-
CCOC(=O)c1[nH]c(C)c(CN(Cc2ccco2)C(=O)C(F)(F)F)c1C,-,-,-,-,-,-
O=C(Nc1ccccc1)N(C1=NCCC1)c1ccc(OC(F)F)cc1,-,79,50,-,-,-
CC(OC(=O)c1cc2sccc2n1C)C(=O)NCc1cccs1 (stereo not drawn),-,77.2,-,-,-,-
CCO/C=N/c1c(C#N)c2c(c(=S)n1C)COC(C)(C)C2,-,-,66.3,-,-,-
C/C(NC1CCCCC1)=C(/C#N)C(=O)NCCN1CCOCC1,-,-,-,-,-,-
Cc1c(NC(=O)CCC(=O)N2CCCCC2)c(=O)n(-c2ccccc2)n1C,-,-,-,-,-,-
Cc1cc(C)c2c(n1)nn1c(NCCCN3CCOCC3)cc(C)nc21,.,.,.,.,-,-
Cn1nc(C(=O)Nc2cccc(C(F)(F)F)c2)ccc1=O,-,-,-,-,-,-
CCC(=O)Nc1nnc(-c2ccc(OC)cc2)o1,-,-,-,-,-,-
O=S(=O)(Nc1ccc2nc(C(F)(F)F)[nH]c2c1)c1ccccc1,-,81,100,-,-,-
O=C(c1ccccc1C(=O)N1CCN(c2ccc(F)cc2)CC1)N1CCN(c2ccc(F)cc2)CC1,-,88,54,-,-,-
CCC1c2ccc(C)n2CCN1C(=O)Nc1ccccc1C(=O)OC (stereo not drawn),-,59,86,-,-,-
CC(=O)NC(CCS(C)(=O)=O)C(=O)N1CCc2ccccc21 (stereo not drawn),-,-,-,-,-,-
Cc1ccc(C)c(/C(O)=C2\C(=O)C(=O)N(CCCn3ccnc3)C2c2cccnc2)c1 (stereo not drawn),.,.,.,.,-,-
C/C(NCc1cccnc1)=C(\C#N)C(=O)NCc1ccccc1,-,-,82,-,-,-
Cc1cccc(OCC(=O)Nc2ccc3c(c2)OCCO3)c1,-,57.9,70.1,-,-,-
CCN(c1cccc(C(F)(F)F)c1)S(=O)(=O)c1ccc2c(c1)CCN2C(C)=O,-,-,61,-,-,-
SMILES,CYP2C9 act,CYP2C9 inh,CYP2C19 inh,CYP2C19 act,PLK1 inh,Plk1 PBD FP
CC(=O)Oc1c(Cl)cc(Cl)cc1/C=C/c1ccc2ccccc2n1,-,-,-,-,-,-
Cc1cc(C)c(S(C)(=O)=O)c(Sc2ccc(Cl)cc2)n1,-,65,-,-,-,-
COC(=O)c1cc2sc(Cl)cc2n1CC(=O)N1CCCc2ccccc21,-,73,83,-,-,-
CC(C)(C)OC(=O)NNC1CC(=O)N(c2ccccc2F)C1=O (stereo not drawn),-,-,-,-,-,-
O=C(CS(=O)(=O)c1c[nH]c2ccccc12)Nc1ccc2c(c1)OCCO2,-,-,68,-,-,-
Cc1occc1-c1nnc(SCC(=O)NCCc2ccccc2)n1Cc1ccccc1,-,54.6,-,-,-,-
Cc1ccc(CNC(=O)COC(=O)c2cnccn2)cc1,-,-,-,-,-,-
COCCNC(=O)C(c1ccco1)N(C(=O)Cn1nnc2ccccc21)c1ccccc1C (stereo not drawn),-,-,-,-,-,-
CC(=O)c1cc2c(cc1NC(=O)CN1CCCCCCC1)OCO2,-,69,83,-,-,-
CCOC(=O)Cn1c(=O)oc2cc(S(=O)(=O)NCCC(C)C)ccc21,-,80,-,-,-,-
CCCCCCC1/C(=N/O)CCC1C(=O)OC (stereo not drawn),-,-,66,-,-,-
CC(CCc1ccccc1)NC(=O)c1cc2sccc2n1C (stereo not drawn),-,-,-,-,.,.
COC(=O)C1CCCN1S(=O)(=O)c1ccc2ccccc2c1 (stereo not drawn),2.7,-,-,-,-,-
COc1ccc(C2NC(=O)NC3=C2CCc2ccccc23)cc1 (stereo not drawn),-,-,81,-,-,-
Cn1c(=O)[nH]c(=O)c2c1nc(NCCCn1ccnc1)n2Cc1ccc(F)cc1,-,77.5,68.1,-,-,-
Cn1c(=O)c2c(nc(N3CCN(Cc4ccccc4)CC3)n2CCSc2ncccn2)n(C)c1=O,-,-,-,-,.,.
Cn1c(Cn2nnc3ccccc32)nnc1SCC(=O)N1c2ccccc2CCc2ccccc21,-,64,-,-,-,-
O=C(O)C1C2C=CC(C3CC23)C1C(=O)N1CCc2ccccc21 (stereo not drawn),-,-,-,-,-,-
Cc1cccc(C)c1OCC(=O)OCC(=O)c1ccc2c(c1)NC(=O)CO2,-,-,-,-,-,-
CCCn1c2ccccc2c2nc3ccccc3nc21,-,69,54,-,-,-
CCOc1ccc(CCNC(=O)C2CCCN(S(=O)(=O)c3c(C)n[nH]c3C)C2)cc1OCC (stereo not drawn),-,-,-,-,-,-
O=C(C1CCC1)N1CCc2cc(S(=O)(=O)NCC3COc4ccccc4O3)ccc21 (stereo not drawn),-,-,-,-,-,-
CCC(C)NC(=O)CSC1=Nc2ccccc2C2=NC(CC(=O)NCc3ccc(F)cc3)C(=O)N12 (stereo not drawn),-,-,-,-,-,-
CC(C)(C)c1ccc(C(=O)CCCSC2=C(C#N)C(c3ccco3)C3=C(CCCC3=O)N2)cc1 (stereo not drawn),-,67,-,-,-,-
Cc1ccc(NC(=O)C2CCN(S(C)(=O)=O)CC2)cc1C,-,-,-,-,-,-
COc1ccc(C(=O)NCc2n[nH]c(=S)n2-c2ccccc2)cc1OC,-,-,-,-,-,-
COc1ccc(-c2nc(Cn3c(SCc4cccc(F)c4)nc4ccncc43)c(C)o2)cc1OC,-,89,73,-,.,.

# Screening data (PubChem BioAssay)
